Here are results for eleven compounds from PubChem BioAssay (Tox21).

Unmarked numbers belong to inactive results. Records with an inconclusive call do not appear. Calls of active or inactive are those of the source. Unless noted, calls come from the whole dose curve; as a rule, active = well fitted curve in the direction sought with a large enough effect in the repeat runs; inconclusive = weak or mixed curves; inactive = no such curve, though single readings can be large; an effect the other way counts as inactive or inconclusive.

Experiment [1] can be described thus: qHTS assay to identify small molecule agonists of H2AX - cell viability counter screen (AID 1224847; calls by dose curve;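 note: wild-type CHO-K1 cells; top concentration of the series differs between compounds; nearly all actives have a fitted effect of over 30% in size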). In a few lines: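 After overnight plating of 1000 CHO-K1 cells per well, a 15-concentration compound series was applied for 3 hr at 37C. Luminescence from CellTiter-Glo, read following 30 min at room temperature, reflected cell viability.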
The nature of experiment [2]: qHTS RealTime-Glo MT Cell Viability Assay in HEK293 cells - 32 hour (AID 1224868). Note: nearly all actives have a fitted effect of over 50% in size. Note: potency is the fitted concentration of half-maximal effect. In a few lines:
(§1)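 Reads taken at 0, 8, 16, 24, 32 and 40 h from the same wells. HEK293 cells (600/well) carried RealTime-Glo reagents from seeding, with compound added after a 5 h settle at 37 C.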
A general note: qHTS replaces the single test concentration by a dilution series.

Experiment [3] in a line: A CellTox Green Cytotoxicity Assay to monitor cytotoxicity in HEK293 cells - 0 hour (AID 1224869). Note: nearly all actives have a fitted effect of over 50% in size. The procedure, abridged:
(§2)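 Nonlytic real-time cytotoxicity: HEK293 + CellTox Green reagent plated, 5 h preincubation, pintool compound addition (23 nL in DMSO), 37 C for 40 h, fluorescence measured at successive time points.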

A short description of experiment [4]: qHTS RealTime-Glo MT Cell Viability Assay in HepG2 cells - 40 hour (AID 1224870). Note: nearly all actives have a fitted effect of over 50% in size. In a few lines: (§3)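 Real-time viability: cells seeded at 600 per well together with NanoLuc and cell-permeant prosubstrate, compounds added after 5 h incubation. Luminescence tracked at 0, 8, 16, 24, 32 and 40 h of exposure.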
The nature of experiment [5]: qHTS RealTime-Glo MT Cell Viability Assay in HEK293 cells - 16 hour (AID 1224872). Note: top concentration of the series differs between compounds; nearly all actives have a fitted effect of over 50% in size. The procedure, abridged: as §1
Experiment [6] can be described thus: qHTS RealTime-Glo MT Cell Viability Assay in HepG2 cells - 8 hour (AID 1224873). Note: nearly all actives have a fitted effect of over 55% in size. In a few lines: as §3
Experiment [7] in a line: qHTS RealTime-Glo MT Cell Viability Assay in HEK293 cells - 40 hour (AID 1224874). Note: nearly all actives have a fitted effect of over 50% in size. Note: potency is the fitted concentration of half-maximal effect. To be noted: RealTime-Glo luminescence; max response: stronger effect = lower value. The procedure, abridged:
(§4)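 Cells were seeded together with NanoLuc luciferase and a prosubstrate that viable cells reduce to a luciferase substrate. After a 5 h incubation at 37 C/5% CO2, compounds were added and luminescence was measured repeatedly during 40 h of treatment.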

A short description of experiment [8]: A CellTox Green Cytotoxicity Assay to monitor cytotoxicity in HEK293 cells - 24 hour (AID 1224875). Note: nearly all actives have a fitted effect of over 45% in size. In a few lines: as §2
A short description of experiment [9]: qHTS RealTime-Glo MT Cell Viability Assay in HepG2 cells - 32 hour (AID 1224877). Note: nearly all actives have a fitted effect of over 55% in size. The procedure, abridged: (§5)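 HepG2 suspension premixed with RealTime-Glo reagents is plated at 600 cells per well and left 5 h at 37 C/5% CO2. Compounds in DMSO then go in, and bioluminescence reflecting viable cell number is recorded over 40 h.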
Experiment [10] in a line: A CellTox Green Cytotoxicity Assay to monitor cytotoxicity in HepG2 cells - 24 hour (AID 1224878). Note: nearly all actives have a fitted effect of over 45% in size. Note: potency is the fitted concentration of half-maximal effect. In a few lines:
(§6)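 Read-out is fluorescence of a cyanine dye excluded from live cells that stains DNA of dead HepG2 cells, with signal proportional to cytotoxicity. Plates were read at 0, 8, 16, 24, 32 and 40 h after compound addition.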

Experiment [11] is described as follows: A CellTox Green Cytotoxicity Assay to monitor cytotoxicity in HepG2 cells - 40 hour (AID 1224879). Note: nearly all actives have a fitted effect of over 40% in size. Note: potency is the fitted concentration of half-maximal effect. In a few lines: as §6
Experiment [12] can be described thus: qHTS RealTime-Glo MT Cell Viability Assay in HEK293 cells - 0 hour (AID 1224880). Note: top concentration of the series differs between compounds; nearly all actives have a fitted effect of over 45% in size. The procedure, abridged: as §4
Experiment [13] can be described thus: A CellTox Green Cytotoxicity Assay to monitor cytotoxicity in HEK293 cells - 32 hour (AID 1224881). Note: nearly all actives have a fitted effect of over 40% in size. In a few lines:
as §2

The nature of experiment [14]: qHTS assay to identify small molecule agonists of the hypoxia (HIF-1) signaling pathway (AID 1224846; active = well fitted activation curve with a large enough effect in the signal ratio in the repeat runs, not every such curve was filed as active; the % refers to the signal ratio). The procedure, abridged:
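Cell line: CellSensor HRE-bla ME-180; 2,000 cells/well; 0.5% dialyzed FBS; 5 h preincubation; DMSO compound pin transfer; 17 h, 37C, 5% CO2; CCF4-AM added; bla FRET signal scored for activation.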

Experiment [15] in a line: qHTS RealTime-Glo MT Cell Viability Assay in HepG2 cells - 24 hour (AID 1224867). Note: nearly all actives have a fitted effect of over 50% in size. The procedure, abridged:
as §5

Experiment [16] is described as follows: A CellTox Green Cytotoxicity Assay to monitor cytotoxicity in HEK293 cells - 40 hour (AID 1224871). Note: nearly all actives have a fitted effect of over 45% in size. The procedure, abridged:
as §2

The nature of experiment [17]: A CellTox Green Cytotoxicity Assay to monitor cytotoxicity in HepG2 cells - 16 hour (AID 1224876). Note: nearly all actives have a fitted effect of over 45% in size. Note: potency is the fitted concentration of half-maximal effect. The procedure, abridged:
as §6

Experiment [18] is described as follows: qHTS assay to identify small molecule agonists of the estrogen related receptor (ERR) signaling pathway from Tox21 library (AID 1224849; calls by dose curve; note: nearly all actives have a fitted effect of over 15% in size). The note with it: ERR reporter cell line, ONE-Glo luciferase, 18 h; at 92.4 µM (top of the series) unless noted. In a few lines:
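ERR cells, 6 h pre-incubation 37 C/5% CO2; cpd in DMSO pinned; 18 h 37 C; ONE-Glo added, 30 min RT; luminescence read. Agonist mode, qHTS.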
% is set by controls: 0 for no effect and ±100 for the full control effect.

Take `COCCOCCOCCOCCOC`: the Potency entry in experiment [1], in experiment [2], in [3], in experiment [4], in experiment [5] and in experiment [6] was “inactive” each time. Moreover, the Potency entry in experiment [8], in experiment [9], in experiment [10], in experiment [11], in [12] and in experiment [13] was “inactive” each time. Further, in experiment [7], the max response is -6.35%.
As to `Cn1c(N)nc2nc[nH]c2c1=O`, the compound was called inactive in [14]. For the same compound, the Potency entry in [1], in experiment [15], in [3], in experiment [4], in experiment [16] and in experiment [8] was “inactive” throughout. The Potency result in experiment [17], in [9], in [10], in experiment [12] and in experiment [13] was “inactive” throughout. Also, the Potency in experiment [11] is 21.6 µM (active).
As to `O=S1(=O)c2cccc3cccc(c23)N1CCCN1CCN(c2ccc(F)cc2)CC1`, the Potency result in experiment [1], in experiment [15], in experiment [2], in experiment [3], in experiment [4] and in experiment [16] was “inactive” throughout. The Potency entry in experiment [5], in experiment [6], in experiment [8], in experiment [9], in experiment [12] and in experiment [13] was “inactive” in each case. For the same compound, the activity change, positive = activation in experiment [18] is -30.2% [at 42.5 µM]. In experiment [7], the max response is -11.7%.
Turning to `CCCCCCc1ccc(N)cc1`, the compound was called inactive in experiment [14]. Besides, in experiment [18], the activity change, positive = activation is -26.6%. Moreover, the Potency entry in experiment [15], in experiment [2], in [3], in experiment [4], in [16] and in [5] was “inactive” each time. Also, the Potency entry in experiment [6], in [8], in [9], in [12] and in experiment [13] was “inactive” each time. In addition, the max response in experiment [7] was 4.72%. Moreover, the Potency in experiment [17], in experiment [10] and in experiment [11] was 49 µM (active) each time.
Regarding `CCOC(=O)[C@H](CCc1ccccc1)N[C@H]1CCc2ccccc2N(CC(=O)O)C1=O`, in experiment [3], the Potency entry is “inactive”. The Potency in experiment [17], in experiment [10] and in experiment [11] was 26.8 µM (active) each time.
Take `CC[C@]12CCCN3CCc4c(n(c5ccccc45)C(=O)C1)[C@@H]32`: the Potency result in [1], in experiment [3], in experiment [4], in experiment [6], in experiment [8] and in experiment [17] was “inactive” throughout. Also, the Potency entry in [9], in [10], in experiment [12] and in [13] was “inactive” each time. Further, the activity change, positive = activation in [18] was -17.2% [at 42.5 µM]. Further, the values for the Potency in experiment [2] and in experiment [7] were 4.77 µM (active) and 4.25 µM (active), respectively.
Turning to `O=C(/C=C/c1ccc(O)c(O)c1)O[C@@H]1C[C@](O)(C(=O)O)C[C@@H](O)[C@H]1O`, the Potency result in experiment [1], in [2], in [3], in experiment [16], in [5] and in [8] was “inactive” in each case. The Potency result in experiment [17], in experiment [9], in experiment [10], in [11], in experiment [12] and in experiment [13] was “inactive” each time. In experiment [7], the max response was -3.27%.
As for `O=C(c1ccccc1)c1ccc2n1CCC2C(=O)O` (stereo not given), the Potency entry in experiment [1], in experiment [15], in experiment [2], in experiment [3], in experiment [4] and in experiment [16] was “inactive” in each case. Also, the Potency result in [5], in [6], in experiment [8], in [17], in experiment [9] and in experiment [10] was “inactive” each time. For the same compound, the Potency result in [11], in [12] and in [13] was “inactive” in each case. In experiment [7], the max response is 0.683%.
With `O=[N+]([O-])c1cc[n+]([O-])cc1`, the compound was called inactive in [14]. The Potency result in experiment [1], in [2], in [3], in experiment [16], in experiment [5] and in experiment [6] was “inactive” each time. Also, the Potency entry in [8], in experiment [17], in experiment [10], in [11], in [12] and in experiment [13] was “inactive” in each case. Moreover, the max response in experiment [7] was -21.4%.
On to `CCCCCCCCCC=O`, for which, in experiment [14], the compound was classed as inactive. Moreover, the Potency result in experiment [1], in experiment [2], in experiment [3], in experiment [4], in [5] and in [6] was “inactive” throughout. In addition, the Potency result in experiment [8], in [17], in experiment [9], in [10], in experiment [11] and in experiment [13] was “inactive” in each case. Moreover, in experiment [7], the max response is 7.4%.
Consider `CN(c1nccc(=O)[nH]1)C1CCN(c2nc3ccccc3n2Cc2ccc(F)cc2)CC1`, for which the compound was called inactive in [14]. The Potency entry in [1], in experiment [15], in experiment [3], in [4], in experiment [16] and in [6] was “inactive” in each case. The Potency result in experiment [8], in experiment [17], in [9], in [10], in experiment [11] and in experiment [12] was “inactive” throughout. Besides, in experiment [13], the Potency entry was “inactive”.
